From PubChem BioAssay (Tox21)
Results filed as inconclusive are left out. Activity calls are given as the source filed them. The call rests on the fitted dose curve; in most records, active means well fitted curve in the direction sought with a large enough effect in the repeat runs; inconclusive means weak or mixed curves; inactive means no such curve, though single readings can be large; an effect the other way counts as inactive or inconclusive.

Key:
[1] = A CellTox Green Cytotoxicity Assay to monitor cytotoxicity in HepG2 cells - 0 hour (AID 1224882); further: nearly all actives have a fitted effect of over 35% in size
In short: (§1)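 Nonlytic assay: viable cells exclude the dye, so fluorescence scales with cell death. HepG2 at 600 cells/well, compounds added after 5 h, signal read across 40 h.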

[2] = A CellTox Green Cytotoxicity Assay to monitor cytotoxicity in HepG2 cells - 32 hour (AID 1224883); further: nearly all actives have a fitted effect of over 50% in size
In short: as §1

[3] = A CellTox Green Cytotoxicity Assay to monitor cytotoxicity in HEK293 cells - 8 hour (AID 1224884); further: nearly all actives have a fitted effect of over 35% in size
In short: (§2)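 Seeding of HEK293 cells together with cytotoxicity dye preceded a 5 h incubation at 37 C/5% CO2. Test compounds in DMSO were then added and fluorescence monitored across 40 h.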

[4] = qHTS RealTime-Glo MT Cell Viability Assay in HepG2 cells - 16 hour (AID 1224885); further: nearly all actives have a fitted effect of over 50% in size
In short: (§3)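 Luminescence read-out: viable HepG2 cells reduce a prosubstrate to a NanoLuc substrate, giving a signal proportional to live cell number. Reads taken at 0, 8, 16, 24, 32 and 40 h of compound exposure at 37 C.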

[5] = qHTS RealTime-Glo MT Cell Viability Assay in HEK293 cells - 24 hour (AID 1224886); further: top concentration of the series differs between compounds; nearly all actives have a fitted effect of over 50% in size
In short: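 Nonlytic real-time viability readout: viable cells convert prosubstrate to NanoLuc substrate, giving luminescence proportional to live cell number. HEK293, 600 cells/well, compound added after 5 h, continuous culture at 37 C.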

[6] = qHTS RealTime-Glo MT Cell Viability Assay in HEK293 cells - 8 hour (AID 1224887); further: top concentration of the series differs between compounds; nearly all actives have a fitted effect of over 50% in size
In short: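 Tox21 screen in HEK293 using RealTime-Glo MT chemistry, with cells and reagent co-dispensed. Luminescence proportional to viable cell number was captured at intervals during 40 h compound exposure at 37 C.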

[7] = A CellTox Green Cytotoxicity Assay to monitor cytotoxicity in HEK293 cells - 16 hour (AID 1224888); further: nearly all actives have a fitted effect of over 35% in size
In short: as §2

[8] = qHTS RealTime-Glo MT Cell Viability Assay in HepG2 cells - 0 hour (AID 1224889); further: nearly all actives have a fitted effect of over 50% in size
In short: as §3

[9] = A CellTox Green Cytotoxicity Assay to monitor cytotoxicity in HepG2 cells - 8 hour (AID 1224890); further: nearly all actives have a fitted effect of over 45% in size
In short: as §1

[10] = qHTS assay to identify small molecule antagonists of the estrogen receptor alpha (ER-alpha) signaling pathway using the BG1 cell line in the presence of 0.1 nM 17-beta-estradiol - cell viability counter screen (AID 1259241); further: nearly all actives have a fitted effect of over 40% in size
In short: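 Measures cytotoxicity alongside the ER-alpha antagonist readout: VM7Luc4E2 cells, charcoal-stripped serum, 0.1 nM 17beta-estradiol final, 22 hr compound incubation at 37C, CellTiter-Fluor fluorescence.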
On the % scale 0 is the no-effect control and ±100 the full control effect.

CC(C)c1ccccc1
inactive: Potency [1] | Potency [2] | Potency [3] | outcome [4] | Potency [5] | Potency [6] | Potency [7] | Potency [8] | Potency [9] | Potency [10]

CC1=CC(=O)CC(C)(C)C1=O
inactive: Potency [1] | Potency [2] | Potency [3] | outcome [4] | Potency [5] | Potency [6] | Potency [7] | Potency [8] | Potency [10]

CCCCNc1cc(C(=O)O)cc(S(N)(=O)=O)c1Oc1ccccc1
inactive: Potency [1] | Potency [2] | Potency [3] | outcome [4] | Potency [5] | Potency [6] | Potency [8]

CCCC1CCC(=O)O1 (centres undefined)
inactive: Potency [1] | Potency [2] | Potency [3] | outcome [4] | Potency [5] | Potency [6] | Potency [7] | Potency [8] | Potency [9] | Potency [10]

N#CSCC(=O)O
inactive: Potency [1] | Potency [2] | Potency [3] | outcome [4] | Potency [5] | Potency [6] | Potency [7] | Potency [8] | Potency [9] | Potency [10]

COC(=O)c1ccc2cc(C(=O)OC)ccc2c1
inactive: cytotoxicity [1] -8.67% [at 15.8 µM] | cytotoxicity increase [2] -17.5% [at 15.8 µM] | cytotoxicity increase [3] -0.0057% [at 15.8 µM] | activity change, negative = cytotoxic [4] 3.7% [at 15.8 µM] | activity change, negative = cytotoxicity [5] -1.22% [at 15.8 µM] | activity change, negative = cytotoxicity [6] 0.421% [at 15.8 µM] | activity change, negative = cytotoxicity [8] 9.21% [at 15.8 µM]

OCCN(CCO)c1ccccc1
inactive: Potency [1] | Potency [2] | Potency [3] | outcome [4] | Potency [5] | Potency [6] | Potency [7] | Potency [8] | Potency [9] | Potency [10]

CN1CCN(c2c(F)cc3c(=O)c(C(=O)O)cn4c3c2SCC4)CC1
inactive: Potency [1] | Potency [2] | Potency [3] | outcome [4] | Potency [5] | Potency [6] | Potency [7] | Potency [8] | Potency [10]

CCNCCO
inactive: Potency [1] | Potency [2] | Potency [3] | outcome [4] | Potency [5] | Potency [6] | Potency [7] | Potency [8] | Potency [10]

CO[C@@]1(NC(=O)CSCC#N)C(=O)N2C(C(=O)O)=C(CSc3nnnn3C)CS[C@@H]21
inactive: Potency [1] | Potency [2] | Potency [3] | outcome [4] | Potency [5] | Potency [6] | Potency [7] | Potency [8] | Potency [9] | Potency [10]

C=CCc1cc(OC)c(O)c(C(=O)NCCO)c1
inactive: Potency [1] | Potency [2] | Potency [3] | outcome [4] | Potency [5] | Potency [6] | Potency [7] | Potency [8] | Potency [9] | Potency [10]

CCN(O)CC
inactive: Potency [1] | Potency [2] | Potency [3] | outcome [4] | Potency [5] | Potency [6] | Potency [7] | Potency [8] | Potency [9] | Potency [10]

O=C(O)C(=O)Cc1c[nH]c2ccccc12
inactive: Potency [1] | Potency [2] | Potency [3] | outcome [4] | Potency [5] | Potency [6] | Potency [7] | Potency [9] | Potency [10]

CCN[C@H]1CN(CCCOC)S(=O)(=O)c2sc(S(N)(=O)=O)cc21
inactive: Potency [1] | Potency [2] | Potency [3] | outcome [4] | Potency [5] | Potency [6] | Potency [7] | Potency [8] | Potency [10]

CC(C)Nc1nc(N)nc(Cl)n1
inactive: Potency [1] | Potency [2] | Potency [3] | outcome [4] | Potency [5] | Potency [6] | Potency [8] | Potency [9]

Cc1cc2c(s1)Nc1ccccc1N=C2N1CCN(C)CC1
inactive: Potency [1] | Potency [2] | Potency [3] | outcome [4] | Potency [5] | Potency [6] | Potency [8] | Potency [9]

COc1cc(Cl)ccc1Cl
inactive: Potency [1] | Potency [2] | Potency [3] | outcome [4] | Potency [5] | Potency [6] | Potency [8] | Potency [9] | Potency [10]

Cc1cc2nc(N)sc2cc1C
inactive: Potency [1] | Potency [2] | Potency [3] | outcome [4] | Potency [5] | Potency [6] | Potency [8] | Potency [9] | Potency [10]

CCN(CC)CC1CCCCN1CC(=O)N1c2ccccc2C(=O)Nc2cccnc21 (centres undefined)
inactive: Potency [1] | Potency [2] | Potency [3] | outcome [4] | Potency [5] | Potency [6] | Potency [8] | Potency [9] | Potency [10]

O=C1Nc2ccc([N+](=O)[O-])cc2C1=O
inactive: Potency [1] | Potency [2] | Potency [3] | outcome [4] | Potency [7] | Potency [8] | Potency [9] | Potency [10]

NC(=O)Cc1cccc(C(=O)c2ccccc2)c1N
inactive: Potency [1] | Potency [2] | Potency [3] | outcome [4] | Potency [6] | Potency [7] | Potency [8] | Potency [9] | Potency [10]
